In PMC7862700, “An all-to-all approach to the identification of sequence-specific readers for epigenetic DNA modifications on cytosine”:

What was measured:
Experiment in all cases: DAPPL (digital affinity profiling via proximity ligation, sequencing); 10 mM Tris-HCl pH 7.5, 50 mM NaCl, 1 mM DTT, 4% glycerol, room temperature, 30 min; GST-TFs on glutathione beads, 16-mer random dsDNA library, 0.1% formaldehyde crosslink after washing; high values mean tight binding
FLI1 = target: T1, FLI1 (Homo sapiens, UniProt Q01543 1-452); details: protein: recombinant; tags: N-terminal GST; dsDNA, one strand shown
T1 sequence: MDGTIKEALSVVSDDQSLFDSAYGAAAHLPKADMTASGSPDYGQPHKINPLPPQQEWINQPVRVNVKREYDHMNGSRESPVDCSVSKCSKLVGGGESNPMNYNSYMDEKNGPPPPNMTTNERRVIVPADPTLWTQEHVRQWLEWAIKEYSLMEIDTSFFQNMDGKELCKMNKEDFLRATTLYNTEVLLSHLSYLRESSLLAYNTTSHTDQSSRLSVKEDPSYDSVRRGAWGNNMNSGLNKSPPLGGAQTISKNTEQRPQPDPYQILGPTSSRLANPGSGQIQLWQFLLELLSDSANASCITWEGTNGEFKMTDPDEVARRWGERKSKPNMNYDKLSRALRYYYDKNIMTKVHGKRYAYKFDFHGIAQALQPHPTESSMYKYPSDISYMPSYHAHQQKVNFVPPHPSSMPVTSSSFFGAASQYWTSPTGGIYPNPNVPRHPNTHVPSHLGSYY
Procedure, shortened: (§1)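 A tag-only sample was pooled with DNA-barcoded human transcription factors that had been expressed in yeast as GST fusions and captured on glutathione beads. The pools were incubated for 30 min at room temperature with 200 nmole of a random double-stranded 16-mer DNA library in Tris/NaCl/DTT/glycerol buffer, then washed, crosslinked with 0.1% formaldehyde, proximity-ligated (BsaI/T4 ligase, 1 h, 37 °C), PCR-amplified and sequenced on an Illumina NextSeq500. Binding signal is each hexamer's read frequency for a factor divided by its frequency for the tag-only sample.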

ELK1 = target: T2, ELK1 (Homo sapiens, UniProt P19419 1-428); details: protein: recombinant; tags: N-terminal GST; dsDNA, one strand shown
T2 sequence: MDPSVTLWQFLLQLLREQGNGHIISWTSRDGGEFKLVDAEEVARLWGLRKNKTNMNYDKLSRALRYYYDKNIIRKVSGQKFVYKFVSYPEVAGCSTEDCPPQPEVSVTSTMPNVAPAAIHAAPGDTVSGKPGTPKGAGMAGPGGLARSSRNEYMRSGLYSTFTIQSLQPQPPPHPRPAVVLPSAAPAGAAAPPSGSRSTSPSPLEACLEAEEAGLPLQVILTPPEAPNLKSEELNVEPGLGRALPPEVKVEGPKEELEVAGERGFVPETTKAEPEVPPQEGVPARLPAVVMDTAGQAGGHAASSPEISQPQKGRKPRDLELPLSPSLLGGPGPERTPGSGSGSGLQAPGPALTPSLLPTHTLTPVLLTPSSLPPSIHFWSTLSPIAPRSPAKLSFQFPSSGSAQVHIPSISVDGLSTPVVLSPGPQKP
Procedure, shortened: as §1

GABPA = target: T3, GABPA (Homo sapiens, UniProt Q06546 1-454); details: protein: recombinant; tags: N-terminal GST; dsDNA, one strand shown
T3 sequence: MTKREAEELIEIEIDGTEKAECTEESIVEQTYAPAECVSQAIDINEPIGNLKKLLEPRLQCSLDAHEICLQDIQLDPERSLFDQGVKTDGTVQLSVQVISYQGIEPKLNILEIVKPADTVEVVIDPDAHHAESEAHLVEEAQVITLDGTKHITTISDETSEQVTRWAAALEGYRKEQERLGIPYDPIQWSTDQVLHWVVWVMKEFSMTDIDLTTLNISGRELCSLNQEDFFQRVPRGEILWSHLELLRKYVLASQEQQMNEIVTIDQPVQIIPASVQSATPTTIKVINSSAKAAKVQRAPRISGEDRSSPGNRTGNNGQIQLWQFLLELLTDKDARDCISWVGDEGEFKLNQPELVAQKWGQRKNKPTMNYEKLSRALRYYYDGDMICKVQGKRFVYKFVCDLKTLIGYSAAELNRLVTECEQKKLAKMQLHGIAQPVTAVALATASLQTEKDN
Procedure, shortened: as §1

ERG = target: T4, ERG (Homo sapiens, UniProt P11308 1-479); details: protein: recombinant; tags: N-terminal GST; dsDNA, one strand shown
T4 sequence: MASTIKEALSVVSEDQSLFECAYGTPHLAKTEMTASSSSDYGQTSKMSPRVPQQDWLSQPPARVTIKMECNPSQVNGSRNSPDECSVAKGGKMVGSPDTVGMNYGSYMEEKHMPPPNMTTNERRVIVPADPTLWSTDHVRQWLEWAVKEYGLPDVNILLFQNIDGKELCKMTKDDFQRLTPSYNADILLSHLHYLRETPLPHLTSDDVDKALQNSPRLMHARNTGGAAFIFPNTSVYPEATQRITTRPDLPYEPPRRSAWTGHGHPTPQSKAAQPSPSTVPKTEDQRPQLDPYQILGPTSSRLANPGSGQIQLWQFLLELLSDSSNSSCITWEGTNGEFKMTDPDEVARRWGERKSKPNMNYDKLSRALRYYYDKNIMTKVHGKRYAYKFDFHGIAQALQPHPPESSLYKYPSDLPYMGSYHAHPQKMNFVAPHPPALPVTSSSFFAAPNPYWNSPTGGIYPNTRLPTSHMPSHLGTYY
Procedure, shortened: as §1

ELF1 = ELF1 (Homo sapiens, UniProt P32519 1-619); details: protein: recombinant; tags: N-terminal GST; dsDNA, one strand shown
Procedure, shortened: as §1

EHF = target: T5, EHF (Homo sapiens, UniProt Q9NZC4 1-300); details: protein: recombinant; tags: N-terminal GST; dsDNA, one strand shown
T5 sequence: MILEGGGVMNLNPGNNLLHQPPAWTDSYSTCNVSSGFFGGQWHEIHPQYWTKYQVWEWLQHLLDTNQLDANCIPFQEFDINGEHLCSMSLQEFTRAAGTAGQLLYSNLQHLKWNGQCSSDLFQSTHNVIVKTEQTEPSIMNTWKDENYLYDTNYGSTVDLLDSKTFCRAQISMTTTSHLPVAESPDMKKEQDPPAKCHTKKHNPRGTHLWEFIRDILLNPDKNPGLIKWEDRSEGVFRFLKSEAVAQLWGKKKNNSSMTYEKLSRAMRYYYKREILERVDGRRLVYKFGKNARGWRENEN
Procedure, shortened: as §1

SPI1 = SPI1 (Homo sapiens, UniProt P17947 1-270); details: protein: recombinant; tags: N-terminal GST; dsDNA, one strand shown
Procedure, shortened: as §1

SPIB = SPIB (Homo sapiens, UniProt Q01892 1-262); details: protein: recombinant; tags: N-terminal GST; dsDNA, one strand shown
Procedure, shortened: as §1

ELK3 = target: T6, ELK3 (Homo sapiens, UniProt P41970 1-407); details: protein: recombinant; tags: N-terminal GST; dsDNA, one strand shown
T6 sequence: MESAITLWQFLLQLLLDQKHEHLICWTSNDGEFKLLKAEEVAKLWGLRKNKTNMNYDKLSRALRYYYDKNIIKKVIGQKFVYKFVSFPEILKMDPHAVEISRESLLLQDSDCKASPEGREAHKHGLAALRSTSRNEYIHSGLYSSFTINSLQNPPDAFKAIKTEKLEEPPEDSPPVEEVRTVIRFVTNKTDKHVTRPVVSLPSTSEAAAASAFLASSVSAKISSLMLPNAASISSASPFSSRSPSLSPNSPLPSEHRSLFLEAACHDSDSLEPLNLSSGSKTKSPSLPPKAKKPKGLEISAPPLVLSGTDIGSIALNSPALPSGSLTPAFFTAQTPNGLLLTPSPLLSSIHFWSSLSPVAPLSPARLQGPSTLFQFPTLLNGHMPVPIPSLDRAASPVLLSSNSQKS
Procedure, shortened: as §1

FEV = target: T7, FEV (Homo sapiens, UniProt Q99581 1-238); details: protein: recombinant; tags: N-terminal GST; dsDNA, one strand shown
T7 sequence: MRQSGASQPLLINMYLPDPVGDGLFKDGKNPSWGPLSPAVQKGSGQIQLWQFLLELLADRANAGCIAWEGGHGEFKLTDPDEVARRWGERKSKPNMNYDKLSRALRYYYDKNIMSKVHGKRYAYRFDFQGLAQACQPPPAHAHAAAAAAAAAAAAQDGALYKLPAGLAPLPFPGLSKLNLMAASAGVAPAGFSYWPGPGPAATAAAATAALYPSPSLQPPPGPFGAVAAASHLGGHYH
Procedure, shortened: as §1

ETV5 = ETV5 (Homo sapiens, UniProt P41161 1-510); details: protein: recombinant; tags: N-terminal GST; dsDNA, one strand shown
Procedure, shortened: as §1

HSF1 = HSF1 (Homo sapiens, UniProt Q00613 1-529); details: protein: recombinant; tags: N-terminal GST; chain copies: 3; dsDNA, one strand shown
Procedure, shortened: as §1

SPIC = target: T8, SPIC (Homo sapiens, UniProt Q8N5J4 1-248); details: protein: recombinant; tags: N-terminal GST; dsDNA, one strand shown
T8 sequence: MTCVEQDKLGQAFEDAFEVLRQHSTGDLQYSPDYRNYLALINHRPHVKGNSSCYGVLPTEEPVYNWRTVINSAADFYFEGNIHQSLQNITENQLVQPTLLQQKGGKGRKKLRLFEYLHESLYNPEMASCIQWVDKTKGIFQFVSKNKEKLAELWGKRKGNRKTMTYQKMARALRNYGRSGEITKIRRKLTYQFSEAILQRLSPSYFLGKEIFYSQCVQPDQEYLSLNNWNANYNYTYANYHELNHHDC
Procedure, shortened: as §1

ELF4 = ELF4 (Homo sapiens, UniProt Q99607 1-663); details: protein: recombinant; tags: N-terminal GST; dsDNA, one strand shown
Procedure, shortened: as §1

ELK4 = target: T9, ELK4 (Homo sapiens, UniProt P28324-2 1-405); details: protein: recombinant; tags: N-terminal GST; dsDNA, one strand shown
T9 sequence: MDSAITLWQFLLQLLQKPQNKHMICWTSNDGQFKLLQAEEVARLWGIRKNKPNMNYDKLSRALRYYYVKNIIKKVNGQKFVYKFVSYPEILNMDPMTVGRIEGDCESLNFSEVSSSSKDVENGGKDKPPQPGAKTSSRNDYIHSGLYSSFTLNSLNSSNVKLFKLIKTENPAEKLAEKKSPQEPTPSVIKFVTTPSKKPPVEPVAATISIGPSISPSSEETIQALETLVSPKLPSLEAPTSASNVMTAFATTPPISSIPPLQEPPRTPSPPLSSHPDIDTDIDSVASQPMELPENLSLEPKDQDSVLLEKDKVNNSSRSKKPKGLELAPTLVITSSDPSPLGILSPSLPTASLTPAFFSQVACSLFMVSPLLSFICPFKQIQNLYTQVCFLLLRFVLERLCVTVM
Procedure, shortened: as §1

ETV2 = target: T10, ETV2 (Homo sapiens, UniProt O00321 1-342); details: protein: recombinant; tags: N-terminal GST; dsDNA, one strand shown
T10 sequence: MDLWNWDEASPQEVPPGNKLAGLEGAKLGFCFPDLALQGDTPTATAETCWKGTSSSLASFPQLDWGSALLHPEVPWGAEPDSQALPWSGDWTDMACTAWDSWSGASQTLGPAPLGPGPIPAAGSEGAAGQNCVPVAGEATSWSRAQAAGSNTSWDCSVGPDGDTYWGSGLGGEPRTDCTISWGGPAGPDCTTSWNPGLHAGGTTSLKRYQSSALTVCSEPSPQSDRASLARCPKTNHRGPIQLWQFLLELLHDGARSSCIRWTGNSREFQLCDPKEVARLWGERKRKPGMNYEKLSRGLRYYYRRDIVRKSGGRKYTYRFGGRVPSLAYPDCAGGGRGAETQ
Procedure, shortened: as §1

ELF3 = target: T11, ELF3 (Homo sapiens, UniProt P78545 1-371); details: protein: recombinant; tags: N-terminal GST; dsDNA, one strand shown
T11 sequence: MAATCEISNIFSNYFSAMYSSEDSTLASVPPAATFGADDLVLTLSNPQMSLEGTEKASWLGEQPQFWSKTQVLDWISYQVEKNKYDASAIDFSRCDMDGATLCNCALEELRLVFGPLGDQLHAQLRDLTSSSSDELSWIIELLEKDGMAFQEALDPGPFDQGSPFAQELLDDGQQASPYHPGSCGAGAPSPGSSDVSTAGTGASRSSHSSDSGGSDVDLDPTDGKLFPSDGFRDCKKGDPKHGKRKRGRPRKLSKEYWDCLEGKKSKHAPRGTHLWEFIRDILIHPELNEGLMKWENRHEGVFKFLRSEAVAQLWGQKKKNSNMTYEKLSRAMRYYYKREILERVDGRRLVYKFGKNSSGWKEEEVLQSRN
Procedure, shortened: as §1

CRX = CRX (Homo sapiens, UniProt O43186 1-299); details: protein: recombinant; tags: N-terminal GST; dsDNA, one strand shown
Procedure, shortened: as §1

ETV1 = ETV1 (Homo sapiens, UniProt P50549 1-477); details: protein: recombinant; tags: N-terminal GST; dsDNA, one strand shown
Procedure, shortened: as §1

Chain of CRX (O43186 whole entry): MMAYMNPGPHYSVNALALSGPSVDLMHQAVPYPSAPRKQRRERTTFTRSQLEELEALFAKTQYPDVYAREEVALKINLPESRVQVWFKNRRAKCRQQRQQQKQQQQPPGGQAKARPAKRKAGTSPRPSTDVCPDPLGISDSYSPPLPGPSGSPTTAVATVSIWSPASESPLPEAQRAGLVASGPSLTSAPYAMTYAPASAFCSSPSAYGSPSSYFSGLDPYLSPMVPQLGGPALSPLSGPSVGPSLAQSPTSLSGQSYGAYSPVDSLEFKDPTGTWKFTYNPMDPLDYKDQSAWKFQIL
Chain of ELF4 (Q99607 whole entry): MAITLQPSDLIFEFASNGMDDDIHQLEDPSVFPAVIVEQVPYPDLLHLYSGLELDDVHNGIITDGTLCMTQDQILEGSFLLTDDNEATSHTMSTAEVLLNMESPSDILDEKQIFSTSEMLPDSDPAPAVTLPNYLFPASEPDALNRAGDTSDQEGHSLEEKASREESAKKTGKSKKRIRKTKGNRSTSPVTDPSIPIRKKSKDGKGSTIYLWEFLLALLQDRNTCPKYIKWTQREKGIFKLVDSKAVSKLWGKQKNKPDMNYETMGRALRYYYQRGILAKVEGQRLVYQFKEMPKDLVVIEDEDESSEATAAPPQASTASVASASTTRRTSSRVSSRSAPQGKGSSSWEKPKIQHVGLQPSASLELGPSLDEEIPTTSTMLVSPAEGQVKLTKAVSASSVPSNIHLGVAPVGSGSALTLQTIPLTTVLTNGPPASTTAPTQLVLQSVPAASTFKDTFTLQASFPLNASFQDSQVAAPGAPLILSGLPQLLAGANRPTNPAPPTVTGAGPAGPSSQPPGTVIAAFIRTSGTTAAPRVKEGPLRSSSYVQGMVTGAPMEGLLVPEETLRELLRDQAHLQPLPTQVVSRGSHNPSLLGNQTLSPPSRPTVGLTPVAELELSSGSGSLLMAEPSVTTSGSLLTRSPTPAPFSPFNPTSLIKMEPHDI
Chain of ETV5 (P41161 whole entry): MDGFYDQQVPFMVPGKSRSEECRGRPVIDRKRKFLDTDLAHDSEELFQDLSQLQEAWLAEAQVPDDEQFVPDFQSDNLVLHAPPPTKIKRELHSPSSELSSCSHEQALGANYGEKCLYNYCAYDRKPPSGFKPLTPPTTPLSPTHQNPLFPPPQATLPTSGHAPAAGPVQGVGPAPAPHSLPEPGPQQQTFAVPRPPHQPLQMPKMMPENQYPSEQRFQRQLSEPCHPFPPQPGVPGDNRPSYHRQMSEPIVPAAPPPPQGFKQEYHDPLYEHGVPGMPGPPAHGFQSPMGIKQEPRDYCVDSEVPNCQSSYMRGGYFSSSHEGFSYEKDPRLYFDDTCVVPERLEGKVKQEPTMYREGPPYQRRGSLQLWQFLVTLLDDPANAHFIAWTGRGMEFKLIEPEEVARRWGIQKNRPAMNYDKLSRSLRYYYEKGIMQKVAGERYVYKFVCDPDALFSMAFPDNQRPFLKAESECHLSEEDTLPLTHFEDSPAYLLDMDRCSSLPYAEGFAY
Chain of ETV1 (P50549 whole entry): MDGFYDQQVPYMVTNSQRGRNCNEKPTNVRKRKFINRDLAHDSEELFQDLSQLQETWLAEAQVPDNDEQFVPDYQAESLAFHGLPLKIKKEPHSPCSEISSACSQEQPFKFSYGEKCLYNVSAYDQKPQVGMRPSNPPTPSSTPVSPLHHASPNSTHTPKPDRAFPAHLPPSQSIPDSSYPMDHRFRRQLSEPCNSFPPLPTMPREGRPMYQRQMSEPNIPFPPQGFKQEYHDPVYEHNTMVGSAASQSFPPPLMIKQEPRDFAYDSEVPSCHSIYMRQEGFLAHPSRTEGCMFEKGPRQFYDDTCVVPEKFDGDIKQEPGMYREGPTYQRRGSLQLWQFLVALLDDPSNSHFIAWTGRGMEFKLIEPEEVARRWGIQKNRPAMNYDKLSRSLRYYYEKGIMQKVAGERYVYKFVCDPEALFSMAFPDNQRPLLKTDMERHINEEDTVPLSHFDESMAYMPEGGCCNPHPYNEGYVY
Chain of HSF1 (Q00613 whole entry): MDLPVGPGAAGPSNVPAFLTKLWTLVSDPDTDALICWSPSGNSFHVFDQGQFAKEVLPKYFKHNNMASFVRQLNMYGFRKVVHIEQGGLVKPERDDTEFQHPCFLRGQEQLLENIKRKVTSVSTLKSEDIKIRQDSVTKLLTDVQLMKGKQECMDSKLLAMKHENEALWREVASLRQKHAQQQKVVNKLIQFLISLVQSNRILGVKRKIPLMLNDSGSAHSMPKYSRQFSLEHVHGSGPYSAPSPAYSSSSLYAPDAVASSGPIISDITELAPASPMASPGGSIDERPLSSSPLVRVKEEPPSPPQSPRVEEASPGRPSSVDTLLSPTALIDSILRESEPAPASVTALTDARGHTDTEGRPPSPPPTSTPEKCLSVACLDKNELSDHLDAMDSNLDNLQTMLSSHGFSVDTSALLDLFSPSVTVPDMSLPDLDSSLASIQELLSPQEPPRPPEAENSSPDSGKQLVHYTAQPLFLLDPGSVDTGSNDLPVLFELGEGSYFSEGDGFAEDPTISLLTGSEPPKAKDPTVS
Chain of ELF1 (P32519 whole entry): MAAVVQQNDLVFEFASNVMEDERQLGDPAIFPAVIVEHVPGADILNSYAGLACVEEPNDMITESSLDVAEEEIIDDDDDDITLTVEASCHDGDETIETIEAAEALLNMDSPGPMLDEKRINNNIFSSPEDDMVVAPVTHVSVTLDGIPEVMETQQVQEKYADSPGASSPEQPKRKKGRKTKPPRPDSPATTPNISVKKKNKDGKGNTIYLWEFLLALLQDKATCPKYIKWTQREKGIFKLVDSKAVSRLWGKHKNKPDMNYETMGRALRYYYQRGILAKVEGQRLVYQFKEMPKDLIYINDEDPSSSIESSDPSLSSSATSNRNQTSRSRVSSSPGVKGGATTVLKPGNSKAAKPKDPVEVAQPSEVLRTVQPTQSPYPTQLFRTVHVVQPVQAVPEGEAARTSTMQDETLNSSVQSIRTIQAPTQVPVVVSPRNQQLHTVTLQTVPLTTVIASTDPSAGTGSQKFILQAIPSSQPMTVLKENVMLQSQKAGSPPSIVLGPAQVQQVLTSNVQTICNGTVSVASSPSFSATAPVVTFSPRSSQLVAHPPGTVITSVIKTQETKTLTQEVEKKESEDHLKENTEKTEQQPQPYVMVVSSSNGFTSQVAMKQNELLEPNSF
Chain of SPIB (Q01892 whole entry): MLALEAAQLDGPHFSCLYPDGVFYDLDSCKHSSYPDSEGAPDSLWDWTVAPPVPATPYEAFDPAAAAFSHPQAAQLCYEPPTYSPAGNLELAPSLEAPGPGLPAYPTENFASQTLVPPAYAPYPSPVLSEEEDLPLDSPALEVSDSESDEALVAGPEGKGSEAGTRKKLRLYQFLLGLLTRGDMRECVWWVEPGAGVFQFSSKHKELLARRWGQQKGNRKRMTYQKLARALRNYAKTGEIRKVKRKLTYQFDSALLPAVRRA

Sequence: AAATTC
- binding signal (FLI1): 1.31 fold enrichment (6-mer frequency, TF over GST control)
- binding signal (ELK1): 1.31 fold enrichment (6-mer frequency, TF over GST control)
- binding signal (GABPA): 1.4 fold enrichment (6-mer frequency, TF over GST control)
- binding signal (ERG): 1.24 fold enrichment (6-mer frequency, TF over GST control)
- binding signal (ELF1): 1.31 fold enrichment (6-mer frequency, TF over GST control)
- binding signal (EHF): 1.32 fold enrichment (6-mer frequency, TF over GST control)
- binding signal (SPI1): 1.26 fold enrichment (6-mer frequency, TF over GST control)
- binding signal (SPIB): 1.33 fold enrichment (6-mer frequency, TF over GST control)
- binding signal (ELK3): 1.42 fold enrichment (6-mer frequency, TF over GST control)
- binding signal (FEV): 1.26 fold enrichment (6-mer frequency, TF over GST control)
- binding signal (ETV5): 1.38 fold enrichment (6-mer frequency, TF over GST control)
- binding signal (HSF1): 1.95 fold enrichment (6-mer frequency, TF over GST control)
- binding signal (SPIC): 1.34 fold enrichment (6-mer frequency, TF over GST control)
- binding signal (ELF4): 1.32 fold enrichment (6-mer frequency, TF over GST control)
- binding signal (ELK4): 1.15 fold enrichment (6-mer frequency, TF over GST control)
- binding signal (ETV2): 1.26 fold enrichment (6-mer frequency, TF over GST control)
- binding signal (ELF3): 1.35 fold enrichment (6-mer frequency, TF over GST control)
- binding signal (CRX): 1.51 fold enrichment (6-mer frequency, TF over GST control)
- binding signal (ETV1): 1.3 fold enrichment (6-mer frequency, TF over GST control)
